{"source": "PubChem BioAssay AID434947", "about": "(Broad Institute, 2010)", "note": "Among all 2,200 compounds or so, about 15 (0.7%) were called active. For the sample, actives were picked, then their nearest neighbours and some compounds at random. Unmarked numbers belong to inactive results.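 How the source made its calls: active means fitted half-maximal concentration for loss of luminescence signal no more than a set limit of log units above the top tested concentration; inconclusive means flat fit with 30 to 70% signal loss, or invalid fit; inactive means half-maximal concentration above that set limit.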", "data": [{"test": "ADP-Glo luciferase signal interference – biochemical, luminescence, cell-free, homogeneous, artefact control for GSK3beta inhibitor project, dose response (AID 434947);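 further: kinase-free counter screen of ADP-Glo detection reagents for GSK3beta hits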", "details": "Cell-free ADP-Glo reagents, 5 uM ADP", "values": [{"smiles": "CSc1nc(C)cc(-n2ccc(=O)[nH]c2=O)n1", "EC50": "> 30 µM"}, {"smiles": "COc1ccc(NC(=O)c2sc(SC)nc2N)cc1", "EC50": "> 30 µM"}, {"smiles": "CC1(C)CC(=O)C2=C(C1)Nc1ccccc1NC2c1ccc(F)cc1", "note": "(stereo not given)", "EC50": "> 30 µM"}, {"smiles": "CC1CCN(Cc2c(C(=O)N/N=C/c3ccccc3O)nnn2-c2nonc2N)CC1", "EC50": "> 30 µM"}, {"smiles": "O=C(NCC(c1ccco1)N1CCc2ccccc21)c1c(F)cccc1F", "note": "(stereo not given)", "EC50": "> 30 µM"}, {"smiles": "COc1ccc(OC)c(C(O)c2coc3ccc(O)c(CN(C)C)c23)c1", "note": "(stereo not given)", "EC50": "> 30 µM"}, {"smiles": "CCNC(=S)Nc1ccc2cn[nH]c2c1", "EC50": "> 30 µM"}, {"smiles": "CC(C)N1C(=O)N(c2ccc(Cl)cc2)C(C)(O)CC1(C)C", "note": "(stereo not given)", "EC50": "> 30 µM"}, {"smiles": "Cc1ccc2nc3c(cc2c1)c(NC(=O)c1ccccn1)nn3CC(C)C", "EC50": "> 30 µM"}, {"smiles": "Nc1nc(NCCCN2CCOCC2)nc(Nc2ccc(Cl)cc2)c1[N+](=O)[O-]", "EC50": "> 30 µM"}, {"smiles": "CN(c1ncnc(N)c1[N+](=O)[O-])C1CCCCC1", "EC50": "> 30 µM"}, {"smiles": "Cc1ccc(-c2cc(C(=O)NCCc3ccccn3)c3ccccc3n2)c(C)c1", "EC50": "> 30 µM"}, {"smiles": "COc1ccc(C(=O)O/N=C(\\N)c2ccccn2)cc1", "EC50": "15.5 µM (active)"}, {"smiles": "CN(Cc1c(C(=O)N/N=C/c2cccc(F)c2)nnn1-c1nonc1N)c1ccccc1", "EC50": "> 30 µM"}, {"smiles": "O=c1c2ccccc2cnn1-c1nc2ccccc2[nH]1", "EC50": "25.9 µM (active)"}, {"smiles": "CC(C)CCNc1nc(N)c([N+](=O)[O-])c(NC2CCCCC2)n1", "EC50": "> 30 µM"}, {"smiles": "CC(C)c1ccc(NC2=CC(=O)CC(C)(C)C2)cc1", "EC50": "> 30 µM"}, {"smiles": "COc1cccc(C(=O)Nc2nnc(C(C)C)s2)c1", "EC50": "> 30 µM"}, {"smiles": "COc1ccc(C(=O)OCCc2ccc(O)cc2)cc1", "EC50": "> 30 µM"}, {"smiles": "COc1ccc(-c2nn(-c3ccccc3)cc2N)cc1", "EC50": "> 30 µM"}]}]}
